This is part of a sample that, as a whole, favours compounds with a hit. Of some 79,000 tested, about 15% had one in any assay. Values without a mark were called inactive. Activity calls are given as the source filed them. Rule as the data show it: active = growth inhibition above about 70%; inactive = the rest.

The nature of this assay: NCI Yeast Anticancer Drug Screen. Data for the mgt1 strain (AID 153). The note with it: S. cerevisiae mgt1 mutant growth inhibition, stronger effect = higher value. How it is done:
Growth inhibition of yeast strains with defined genetic alterations is measured as a screen for potential anti-cancer activity. Selected strains with alterations in DNA damage repair or cell cycle control were exposed to compounds and growth inhibition was measured relative to vehicle treated controls. The strain used in this assay is mgt1

Take `O=[N+]([O-])c1cccc2nc3ccccc3c(NCCCN3CCOCC3)c12`: the growth inhibition is 16% (at 1.2 µM); 43% (at 3.7 µM); 91% (active) (at 11.0 µM); 97% (active) (at 33.0 µM); 98% (active) (at 100.0 µM).
With `Cc1cc(S(=O)(=O)/N=C(/NN)NNc2cccc(C(F)(F)F)n2)c(S)cc1Cl`, the growth inhibition is -3% (at 1.2 µM); -3% (at 3.7 µM); -5% (at 11.0 µM); 10% (at 33.0 µM); 18% (at 100.0 µM).
For the molecule `O=C1NC(=O)C2C3C=CC(C3)C12` (stereo not given), the growth inhibition is, setting by setting: (at 1.2 µM) -1%; (at 3.7 µM) 23%; (at 11.0 µM) 89% (active); (at 33.0 µM) 96% (active); (at 100.0 µM) 97% (active).
On to `[N-]=[N+]=NC1=C(c2ccccn2)C(=O)c2cccc3cccc1c23`, for which the growth inhibition (at 1.2 µM) was -3%; the growth inhibition (at 3.7 µM) was -1%; the growth inhibition (at 11.0 µM) was 19%; the growth inhibition (at 33.0 µM) was 10%; the growth inhibition (at 100.0 µM) was 41%.
For `O=[N+]([O-])c1cccc([N+](=O)[O-])c1S(=O)(=O)c1ccccc1`, the growth inhibition runs as follows: (at 1.2 µM) 19%; (at 3.7 µM) 1%; (at 11.0 µM) 68%; (at 33.0 µM) 93% (active); (at 100.0 µM) 94% (active).
Regarding `CC(C)/C(Cl)=N\OC(=O)Nc1ccccc1F`, the growth inhibition is 0% (at 1.2 µM); 6% (at 3.7 µM); 21% (at 11.0 µM); 23% (at 33.0 µM); 21% (at 100.0 µM).
As for `CC1C(NNc2ccccc2)Oc2cc3c(cc2C1c1ccccc1O)OCO3` (stereo not given), the growth inhibition reads like this: (at 1.2 µM) -4%; (at 3.7 µM) 63%; (at 11.0 µM) 99% (active); (at 33.0 µM) 93% (active); (at 100.0 µM) 94% (active).
As to `CCN(CC)[P+](c1ccccc1O)(N(CC)CC)N(CC)CC`, the growth inhibition runs as follows: (at 1.2 µM) -42%; (at 3.7 µM) -42%; (at 11.0 µM) -32%; (at 33.0 µM) 13%; (at 100.0 µM) 76% (active).

(Values after PubChem BioAssay (NCI).)
